PubChem BioAssay (EPA / NIEHS)
The source made the active and inactive calls. How the source made its calls: active means hit-call score of the fitted dose curve at least 0.9, where 1 is the maximum; inactive means score below 0.9.

read-out: not listed separately; test: CEETOX_H295R_ESTRONE: CeeTox H295R High-throughput Steroidogenesis Assay for Estrone (AID 2283441); settings: actives raise or lower the signal;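 further: estrone secreted into medium measured by LC-MS/MS after dansyl derivatization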;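 on AC50: human adrenal H295R cells prestimulated with forskolin for two days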
Procedure, shortened: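 H295R cells; 48 h forskolin (10 uM) prestimulation; 48 h compound exposure, 0.1% DMSO final. Medium estrone: MTBE extraction, dansyl derivatization, HPLC-MS/MS. Bidirectional fit vs DMSO.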

| SMILES | outcome | AC50 |
| --- | --- | --- |
| C[C@]12C=CC(=O)C=C1CC[C@@H]1[C@@H]2C(=O)C[C@@]2(C)[C@H]1CC[C@]2(O)C(=O)CO | inactive | – |
| Cc1nc(-c2ccc3c(c2)CCN(CCC2CCC(NC(=O)/C=C/c4ccc(F)cc4)CC2)CC3)no1 (centres undefined) | inactive | – |
| Cc1cccc(Nc2cc(Cl)nc(SCC(=O)O)n2)c1C | inactive | – |
| Nc1ccccc1N | inactive | – |
| Cc1c(C(=O)O)c(O)cc2c1C(=O)c1c(O)c([C@@H]3O[C@H](CO)[C@@H](O)[C@H](O)[C@H]3O)c(O)c(O)c1C2=O | inactive | – |
| CN1CCN(Cc2cc(-c3ccc4[nH]c(=O)oc4c3)co2)[C@@H](c2ccc(F)cc2)C1 | inactive | – |
| c1cc(-c2ccncc2)ccn1 | inactive | – |
| Oc1ccc2ccccc2c1N=Nc1ccccc1 | – | 10.1 µM (active) |
| Oc1ccc2c(c1)OC[C@@H](N1CCC(O)(c3ccc(F)cc3)CC1)[C@H]2O | inactive | – |
| COC(=O)c1ccc(O)cc1 | inactive | – |

read-out: not listed separately; test: CEETOX_H295R_PROG: CeeTox H295R High-throughput Steroidogenesis Assay for Progesterone (PROG) (AID 2283442); settings: actives raise or lower the signal;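 on AC50: human H295R adrenal cells primed with 10 µM forskolin before dosing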
Procedure, shortened: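 Measured analyte is progesterone secreted by H295R cells at 48 h of chemical treatment, following 10 uM forskolin priming. Quantitation used HPLC-MS/MS against a 7-point standard curve; cytotoxicity was checked by MTT absorbance.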

| SMILES | AC50 | outcome |
| --- | --- | --- |
| Nc1ccc2c(c1)C(=O)c1ccccc1C2=O | 6.71 µM (active) | – |
| Cc1cc(NC(=O)C(=O)O)cc(C)c1Oc1ccc(O)c2c1CCC2 | 43.2 µM (active) | – |
| Cc1nc(-c2ccc3c(c2)CCN(CCC2CCC(NC(=O)/C=C/c4ccc(F)cc4)CC2)CC3)no1 (centres undefined) | 0.0391 µM (active) | – |
| Cc1cccc(Nc2cc(Cl)nc(SCC(=O)O)n2)c1C | 12.3 µM (active) | – |
| C=CCc1ccc(O)c(OC)c1 | – | inactive |
| Nc1ccc(S(=O)(=O)c2ccc(N)cc2)cc1 | 36.1 µM (active) | – |
| CC1(C)CC(N=C=O)CC(C)(CN=C=O)C1 (centres undefined) | – | inactive |
| Nc1ccccc1N | – | inactive |
| Cc1nc(C)nc(N2C[C@@H](C)N(c3ccnc([C@@H](C)O)n3)[C@@H](C)C2)n1 | – | inactive |
| COc1ccc(C)cc1N | 33.2 µM (active) | – |
| COc1ccc(S(=O)(=O)N2C(=O)[C@@](c3ccccc3OC)(N3C[C@H](O)C[C@H]3C(=O)N(C)C)c3cc(Cl)ccc32)c(OC)c1 | – | inactive |
| Cc1c(C(=O)O)c(O)cc2c1C(=O)c1c(O)c([C@@H]3O[C@H](CO)[C@@H](O)[C@H](O)[C@H]3O)c(O)c(O)c1C2=O | – | inactive |
| CN1CCN(Cc2cc(-c3ccc4[nH]c(=O)oc4c3)co2)[C@@H](c2ccc(F)cc2)C1 | 14.1 µM (active) | – |
| c1cc(-c2ccncc2)ccn1 | – | inactive |
| CC=Cc1ccc(O)c(OC)c1 | – | inactive |
| CCOc1ccc2c(c1)C(C)=CC(C)(C)N2 | 16.7 µM (active) | – |
| NC(=O)Cn1c(=O)cc(CCN2CCN(c3nccc4sccc34)CC2)c2ccc(F)cc21 | 2.02 µM (active) | – |
| Oc1ccc2c(c1)OC[C@@H](N1CCC(O)(c3ccc(F)cc3)CC1)[C@H]2O | – | inactive |
| COc1ccc2c(c1)c(CC(=O)O)c(C)n2C(=O)c1ccc(Cl)cc1 | – | inactive |
| COC(=O)c1ccc(O)cc1 | 50 µM (active) | – |

read-out: Tumor necrosis factor receptor superfamily member 6 (Homo sapiens) (UniProt P25445); test: LTEA_HepaRG_FAS: Life Technologies and Expression Analysis (LTEA) Assay for Fas cell surface death receptor (FAS) using HepaRG (AID 2283447); settings: mRNA level, 48 h; actives raise or lower the signal
Procedure, shortened: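 Differentiated HepaRG cells in serum-free induction medium were exposed 48 h to 8 half-log concentrations up to 100 uM in 0.5% DMSO, in duplicate. FAS mRNA was measured by qRT-PCR normalised to ACTB, GAPDH and POLR2A; bidirectional fit versus DMSO.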

| SMILES | outcome | AC50 |
| --- | --- | --- |
| Cc1ccc(C)c(C)c1 | inactive | – |
| Nc1ccc2c(c1)C(=O)c1ccccc1C2=O | inactive | – |
| C[C@]12C=CC(=O)C=C1CC[C@@H]1[C@@H]2C(=O)C[C@@]2(C)[C@H]1CC[C@]2(O)C(=O)CO | inactive | – |
| Cc1cc(NC(=O)C(=O)O)cc(C)c1Oc1ccc(O)c2c1CCC2 | inactive | – |
| Cc1nc(-c2ccc3c(c2)CCN(CCC2CCC(NC(=O)/C=C/c4ccc(F)cc4)CC2)CC3)no1 (centres undefined) | inactive | – |
| Cc1cccc(Nc2cc(Cl)nc(SCC(=O)O)n2)c1C | inactive | – |
| C=CCc1ccc(O)c(OC)c1 | inactive | – |
| Nc1ccc(S(=O)(=O)c2ccc(N)cc2)cc1 | inactive | – |
| CC1(C)CC(N=C=O)CC(C)(CN=C=O)C1 (centres undefined) | inactive | – |
| O=C(OCCCCCOC(=O)c1ccccc1)c1ccccc1 | – | 1.08 µM (active) |
| C1CCC(SSC2CCCCC2)CC1 | inactive | – |
| Nc1ccccc1N | – | 50 µM (active) |
| Cc1nc(C)nc(N2C[C@@H](C)N(c3ccnc([C@@H](C)O)n3)[C@@H](C)C2)n1 | inactive | – |
| COc1ccc(C)cc1N | inactive | – |
| COc1ccc(S(=O)(=O)N2C(=O)[C@@](c3ccccc3OC)(N3C[C@H](O)C[C@H]3C(=O)N(C)C)c3cc(Cl)ccc32)c(OC)c1 | inactive | – |
| CCCCCCCCCCCC(=O)OC | inactive | – |
| Cc1c(C(=O)O)c(O)cc2c1C(=O)c1c(O)c([C@@H]3O[C@H](CO)[C@@H](O)[C@H](O)[C@H]3O)c(O)c(O)c1C2=O | inactive | – |
| Cc1ccc(N(C)C)cc1 | inactive | – |
| CN1CCN(Cc2cc(-c3ccc4[nH]c(=O)oc4c3)co2)[C@@H](c2ccc(F)cc2)C1 | inactive | – |
| c1cc(-c2ccncc2)ccn1 | inactive | – |
| CCNc1cccc(C)c1 | inactive | – |
| CC=Cc1ccc(O)c(OC)c1 | inactive | – |
| CCOc1ccc2c(c1)C(C)=CC(C)(C)N2 | inactive | – |
| Oc1ccc2ccccc2c1N=Nc1ccccc1 | inactive | – |
| NC(=O)Cn1c(=O)cc(CCN2CCN(c3nccc4sccc34)CC2)c2ccc(F)cc21 | inactive | – |
| Oc1ccc2c(c1)OC[C@@H](N1CCC(O)(c3ccc(F)cc3)CC1)[C@H]2O | inactive | – |
| O=c1[nH]cc(F)c(=O)[nH]1 | – | 31.3 µM (active) |
| COc1ccc2c(c1)c(CC(=O)O)c(C)n2C(=O)c1ccc(Cl)cc1 | inactive | – |
| COC(=O)c1ccc(O)cc1 | inactive | – |
